Experimental data published in paper PMC12431657, “Discovery and mechanistic insights of dibenzoylmethane as a broad spectrum inhibitor of coronavirus” (PLOS Pathogens, 2025).
Counter-ions that a name gives are not always drawn. Like-named read-outs stand apart in the source and are kept apart here. Among all 3,300 compounds or so, about 95 (3%) showed an effect of 50% or more. Shown is part of a subset that was picked to be rich in strong results.

System: HCoV-229E
Parameters: species or system Huh-7; HTS, protection from HCoV-229E induced cell death, luminescent cell viability (CellCounting-Lite 2.0), inhibition rate
Details: 24 h post infection, 1 h compound pre-incubation, 10 µM, inhibitor

SMILES | 229E Inhibition rate (229E Inhibition rate, 24 h) | 229E Inhibition rate
C/C=C1\C(=O)C[C@H]2[C@@H]3CCC4=CC(=O)CC[C@]4(C)[C@H]3CC[C@]12C [(Z)-Guggulsterone] | 6.7% | –
C/C=C(/C)C(=O)O[C@@H]1[C@H](OC(=O)CC(C)C)c2c(ccc3ccc(=O)oc23)OC1(C)C [Praeruptorin C] | – | 32.9%
C/C=C(/C)C(=O)O[C@@H]1c2c(ccc3ccc(=O)oc23)OC(C)(C)[C@@H]1OC(=O)/C(C)=C\C [(-)-Anomalin] | – | 51.7%
C/C=C(/C)C(=O)O[C@@H]1c2c(ccc3ccc(=O)oc23)OC(C)(C)[C@@H]1OC(C)=O [Pteryxin] | – | 4.8%
C/C=C(/C)C(=O)O[C@H]1[C@@H](OC(=O)CC(C)C)c2c(ccc3ccc(=O)oc23)OC1(C)C [Praeruptorin E] | – | 43.4%
C/C=C(\C)C(=O)OC1c2c(ccc3ccc(=O)oc23)OC(C)(C)C1OC(=O)/C(C)=C/C (stereo not drawn) [Praeruptorin B] | – | 53.9%
C/C=C(/C)C(=O)O[C@H]1[C@@H](OC(C)=O)c2c(ccc3ccc(=O)oc23)OC1(C)C [Praeruptorin A] | – | 19.1%
CC(C)=CCc1c2ccoc2c(O)c2oc(=O)ccc12 [Alloimperatorin] | – | 0%
c1c2c(cc3c1OCO3)-c1cc3ccc4c(c3c[n+]1CC2)OCO4 [Coptisine (chloride)] | 32% | –
O=C(O)C1CSSC1 [Asparagusic acid] | – | 15.6%
CC(C)C[C@H](NC(=O)CN)C(=O)O [Glycyl-L-leucine] | – | 13.8%
O=C1c2c(O)cc(O)cc2O[C@H](c2ccc(O)cc2)[C@H]1O [Dihydrokaempferol] | – | 9.9%
C=C(C)[C@H](CC=C(C)C)Cc1c(O)cc(O)c2c1O[C@H](c1ccccc1O)CC2=O [Kushenol A] | – | 10.8%
COc1cc(O)c(CC=C(C)C)c2c1C(=O)CC(c1ccc(O)cc1)O2 (stereo not drawn) [Isoxanthohumol] | – | 23.6%
C=C(C)[C@H](CC=C(C)C)Cc1c(O)cc(O)c2c1O[C@H](c1ccc(O)cc1O)CC2=O [sophoraflavanone G] | – | 75.7%
C=C(C)[C@H](CC=C(C)C)Cc1c(O)cc(OC)c2c1O[C@H](c1ccc(O)cc1O)CC2=O [Kurarinone] | – | 19.7%
C=C(C)[C@H](CC=C(C)C)Cc1c(O)cc(OC)c2c1O[C@H](c1ccc(O)cc1OC)CC2=O [(2S)-2'-Methoxykurarinone] | – | 62.1%

SMILES | 229E Inhibition rate (229E Inhibition rate, 24 h) | 229E Inhibition rate
C=C(C)[C@H](CC=C(C)C)Cc1c(O)cc(OC)c2c1O[C@H](c1ccc(O)cc1O)[C@@H](O)C2=O [Kushenol I] | – | 6.5%
C[C@H](O)[C@H](O)C1=Nc2c(nc(N)[nH]c2=O)NC1 [7,8-Dihydro-L-biopterin] | – | 24.5%
N[C@@H](CCC(=O)O)C(=O)O [L-Glutamic acid (monosodium salt)] | 12% | –
C[C@@H]1O[C@@H](O[C@H]2[C@H](Oc3cc(O)c4c(=O)cc(-c5ccc(O)cc5)oc4c3)O[C@H](CO[C@@H]3O[C@H](CO)[C@@H](O)[C@H](O)[C@H]3O)[C@@H](O)[C@@H]2O)[C@H](O)[C@H](O)[C@H]1O [Apigenin-7-O-(2G-rhamnosyl)gentiobioside] | – | 22.2%
Nc1ccccc1S(=O)(=O)O [2-Aminobenzenesulfonic acid] | – | 0%
COc1cc(-c2[o+]c3cc(O)cc(O)c3cc2O)cc(O)c1O [Petunidin (chloride)] | – | 13.2%
O=C(/C=C/c1ccc(O[C@@H]2O[C@H](CO)[C@@H](O)[C@H](O)[C@H]2O[C@@H]2OC[C@](O)(CO)[C@H]2O)cc1)c1ccc(O)cc1O [Isoliquiritin apioside] | – | 63.8%
O=C(/C=C/c1ccc(O[C@@H]2O[C@H](CO)[C@@H](O)[C@H](O)[C@H]2O)cc1)c1ccc(O)cc1O [Isoliquiritin] | – | 27.7%
O=C(/C=C/c1ccc(O)cc1)c1ccc(O[C@@H]2O[C@H](CO)[C@@H](O)[C@H](O)[C@H]2O)cc1O [Neoisoliquiritin] | – | 24.9%
C=C1CC[C@H]2O[C@]2(C)CC[C@@H]2[C@@H]1CC2(C)C [Caryophyllene oxide] | – | 16.3%
O=C(O)c1ccc(O)c(O)c1O [2,3,4-Trihydroxybenzoic acid] | – | 18%
C[C@H](CC[C@@H](O[C@@H]1O[C@H](CO[C@@H]2O[C@H](CO)[C@@H](O)[C@H](O)[C@H]2O)[C@@H](O)[C@H](O)[C@H]1O[C@@H]1O[C@H](CO)[C@@H](O)[C@H](O)[C@H]1O)C(C)(C)O)[C@H]1CC[C@@]2(C)[C@@H]3CC=C4[C@@H](CC[C@H](O[C@@H]5O[C@H](CO[C@@H]6O[C@H](CO)[C@@H](O)[C@H](O)[C@H]6O)[C@@H](O)[C@H](O)[C@H]5O)C4(C)C)[C@]3(C)C(=O)C[C@]12C [11-oxo-mogroside V] | – | 0%
COc1cc([C@@H]2OC[C@@H]3[C@H]2CO[C@H]3c2cc(OC)c(O)c(OC)c2)cc(OC)c1O [(-)-Syringaresinol] | – | 16.7%
Cc1cc(O)c2c(c1)C(=O)c1cccc(O[C@@H]3O[C@H](CO)[C@@H](O)[C@H](O)[C@H]3O)c1C2=O [Chrysophanol 8-O-glucoside] | – | 8.4%
Cc1cc(O[C@@H]2O[C@H](CO)[C@@H](O)[C@H](O)[C@H]2O)c2c(c1)C(=O)c1cccc(O)c1C2=O [Chrysophanein] | – | 51.1%
CC(=O)OC[C@H]1O[C@@H](O[C@@H]2[C@@H](O)[C@H](O[C@@H]3[C@H](O)C(C)(C)C[C@H]4C5=CC[C@@H]6[C@@]7(C)CC[C@H](O[C@@H]8O[C@H](C(=O)O)[C@@H](O)[C@H](O)[C@H]8O[C@@H]8O[C@H](CO)[C@H](O)[C@H](O)[C@H]8O[C@@H]8O[C@H](CO)[C@@H](O)[C@H](O)[C@H]8O)[C@](C)(CO)[C@@H]7CC[C@@]6(C)[C@]5(C)CC[C@@]34C)OC[C@@H]2O)[C@H](OC(C)=O)[C@@H](OC(C)=O)[C@@H]1OC(C)=O [Soyasaponin Ab] | – | 46.7%
